KLK7 zymogen act = proKLK7 zymogen activators, primary screen, biochemical, fluorescence intensity; AID 652039, 2013; activation, % at 7 µM; purified proKLK7, EDANS-DABCYL substrate fluorescence; 100% is mature enzyme control, 0% vehicle; Kallikrein-7 (Homo sapiens), P49862; 0.9% of 370,000 active;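 active = activation above the mean of all tested compounds plus 3 SD, computed per campaign excluding outliers beyond control limits, cut at about 13% in these data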
Target sequence (P49862 whole entry, looked up): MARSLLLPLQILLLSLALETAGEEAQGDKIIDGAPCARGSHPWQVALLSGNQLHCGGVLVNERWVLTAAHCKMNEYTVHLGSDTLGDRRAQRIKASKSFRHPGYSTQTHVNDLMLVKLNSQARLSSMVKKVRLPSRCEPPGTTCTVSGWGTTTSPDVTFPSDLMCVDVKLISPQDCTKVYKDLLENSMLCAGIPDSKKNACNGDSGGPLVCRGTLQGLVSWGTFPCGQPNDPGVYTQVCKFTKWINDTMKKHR
MsrA inh = bovine MsrA enzyme inhibitors, primary screen, biochemical, absorbance, HTS; Methionine sulfoxide reductase A (Bos taurus); purified bovine MsrA, absorbance read-out; 0.75% of 360,000 active; inhibition, % at 15.5 µM; in the data active = inhibition above about 4.5%;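 also: 0% = vehicle wells with enzyme and 100% = reference inhibitor wells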
SMARCA2 act = SMARCA2 (BRM) function activators, primary screen, cell-based, luminescence, high throughput. MG213 cells, MMTV-luciferase reporter, dexamethasone, overnight. activation, % at 9.1 µM. 1% of 370,000 active; in the data active = activation above about 7.8%;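 also: 0% = vehicle wells and 100% = reference activator wells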
bovine MsrA act = bovine MsrA enzyme activators, primary screen, biochemical, absorbance, HTS | purified bovine MsrA, absorbance read-out | activation, % at 10.6 µM | Methionine sulfoxide reductase A (Bos taurus) | 0.3% of 360,000 active; in the data active = activation above about 7.5%;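 also: 0% = vehicle and 100% = reference activator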
SMARCA2 conf = SMARCA2 (BRM) function activators, confirmation, cell-based, luminescence, triplicate; shares compounds with SMARCA2 act; activation, % at 9.1 µM; AID 652260, 2013; MG213 cells, MMTV-luciferase with dexamethasone, overnight; MG213 cells expressing E1A, Rb sequestered; DMSO wells 0%, reference activator 100%; 30% of 3,500 active;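 active = activation above its plate's cutoff, the mean activation of tested wells plus 3 SD, cut at about 7.9% in these data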
VP16 Luc act = GAL4-VP16 luciferase reporter activation, counter-screen for SMARCA2 (BRM) activator project, cell-based, pG5luc, luminescence, high throughput. shares compounds with SMARCA2 act. HEK293 GAL4-VP16 pG5luc reporter; scaled: DMSO wells 0%, SAHA wells 100%. activation, % at 9.1 µM. 41% of 3,500 active. AID 686939, 2013;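 active = activation above the solvent-only control well mean plus 3 SD, averaged across control plates, cut at about 5.2% in these data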
The depositor's hits bear a star; · = no result shown. The list is not random: actives were taken first. Their share in the collection is about 2.8%.

SMILES | KLK7 zymogen act | MsrA inh | SMARCA2 act | bovine MsrA act | SMARCA2 conf | VP16 Luc act
C/C(CCc1ccccc1)=N\NC(=O)CCc1ccccc1 | 1 | -1 | 0 | -1 | · | ·
Cc1ccc(C)c(NC(=O)CN(C)C(=O)c2ccc(COc3ccccc3)cc2)c1 | 0 | 0 | -8 | -1 | · | ·
O=C1NC(=Nc2ccccc2)c2ccc([N+](=O)[O-])cc21 | 0 | -1 | -3 | 6 | · | ·
CSc1ccccc1OCc1cc(C(=O)N2CCSCC2)no1 | 1 | 1 | 13* | -6 | 9.6* | 10*
COc1ccc(-c2cc(C#N)nc(N3CCN(C)CC3)n2)cc1 | 6 | 2 | -1 | -2 | · | ·
Cn1/c(=N/NC(=O)c2ccccc2F)sc2ccccc21 | 0 | 0 | 8.0* | -9 | 2 | 8.2*
Cc1ccc2nc(-c3ccc(F)cc3)c(Cc3cccc(Cl)c3)n2c1 | -1 | 0 | 13* | -2 | 7 | 7.3*
O=C(CSc1nnc(CNC(=O)c2ccccc2)o1)NCCc1ccccc1 | 0 | 0 | 2 | -2 | · | ·
Cn1cc(C(CO)Cc2ccccc2)c2ccccc21 (stereo not given) | 0 | 0 | 1 | -1 | · | ·
C/C(=C\c1cccc(Br)c1)C(=O)c1c(C)cc(C)[nH]c1=O | 0 | 1 | -2 | -2 | · | ·
COc1ccc(-c2nn(-c3ccccc3)cc2/C=N/n2cnnc2)cc1OC | 1 | 2 | -5 | -2 | · | ·
S=c1[nH]ccn1Cc1ccccc1 | 0 | 0 | 8.9* | 0 | -1 | 1
O=C(C(=O)N1CCC(Cc2ccccc2)CC1)c1ccccc1Br | 0 | 0 | -4 | · | · | ·
Cc1ccc(C(=O)NCC(=O)OCc2nc3sc(C)c(C)c3c(=O)[nH]2)cc1 | 0 | · | -6 | · | · | ·
COC(=O)[C@]12C[C@H](CC(=O)N3CCSCC3)C(=O)N(Cc3ccco3)C1=C[C@H](C(C)(C)C)O[C@@H]2C | 0 | · | -3 | · | · | ·
Clc1ccc(/C=N/Nc2ncnc3nc[nH]c23)cc1 | 0 | 4 | 4 | -3 | · | ·
CC1(C)Cc2c(sc(/N=C/N3CCCCCC3)c2C#N)C(C)(C)N1 | 0 | 1 | -1 | -4 | · | ·
Cc1cccc(CN2C(=O)/C(=C\c3ccc(C(=O)NCCCN4CCN(C)CC4)cc3)Oc3ccccc32)c1 | -62 | 1 | 8.5* | 1 | 12* | -1
Cc1cccc(NC(=O)Cn2c(=O)oc3ccccc32)c1 | -1 | 0 | 8.8* | -1 | -3 | 1
CCN(CC)S(=O)(=O)c1cc(C(=O)O)c(Cl)cc1Cl | 0 | 1 | 2 | -2 | · | ·
Oc1ccc(/C=C/c2ccc3cccc(O)c3n2)cc1Br | -6 | 1 | 3 | -2 | · | ·
Cc1nc(N)sc1C(=O)N/N=C/c1ccc([N+](=O)[O-])cc1 | 1 | 0 | 2 | -8 | · | ·
COc1ccccc1NC(=O)c1cc(OC)c(OC)cc1[N+](=O)[O-] | 1 | 0 | 3 | -3 | · | ·
O=C(Nc1ccc(Br)cc1Cl)c1cnccn1 | 0 | 1 | 9.4* | -11 | 12* | 4
COc1cccc(CNc2nc3ccccc3n2C)c1O | 0 | -1 | 9.5* | -4 | 11* | 9.6*
SMILES | KLK7 zymogen act | MsrA inh | SMARCA2 act | bovine MsrA act | SMARCA2 conf | VP16 Luc act
CN(C)CCNC(=O)c1ccccc1 | 0 | -1 | -2 | 1 | · | ·
CCS(=O)(=O)c1ccc2c(c1)N(S(C)(=O)=O)CC(C(=O)NCCOC)O2 (stereo not given) | 1 | 0 | 12* | -7 | -1 | 1
CCc1nnc(NC(=O)c2cccc(NC(=O)C(C)C)c2)s1 | 0 | -1 | 8.8* | -1 | 4 | 5.9*
Cc1nn(C)cc1CNC(=O)Nc1ccc(Cl)c(Cl)c1 | 0 | 0 | 8.0* | -1 | 7 | 6.9*
CC[C@H]1OC(=O)[C@H](C)[C@@H](O[C@H]2C[C@@](C)(OC)[C@@H](O)[C@H](C)O2)C(C)[C@@H](O[C@@H]2O[C@H](C)C[C@H](N(C)C)[C@H]2O)[C@](C)(O)C[C@@H](C)CN(C)[C@H](C)[C@@H](O)[C@]1(C)O (stereo not given in full) | 0 | · | -7 | · | · | ·
O=C(Nc1c(C(=O)Nc2ccccc2)cnn1-c1ccccc1)c1ccco1 | 0 | -1 | 9.8* | -3 | 1 | 0
COc1ccc(S(=O)(=O)N2CCCC(C(=O)N3CCOCC3)C2)cc1Cl (stereo not given) | 0 | -1 | -1 | -1 | · | ·
NC(=O)c1cccc(S(=O)(=O)N2CCCCC2)c1 | -1 | -1 | -1 | -13 | · | ·
COc1ccc(-c2csc3nc(C)n(-n4cccc4)c(=O)c23)cc1OC | 1 | 4 | 9.1* | -4 | -2 | 2
C=C(C)Cn1c(SCC(=O)NN=Cc2c(O)ccc3ccccc23)nnc1-c1ccc(Br)cc1 | -19 | · | -6 | · | · | ·
Cc1ccc(NC(=O)OC(C)CNC(=O)Oc2cccc(C)c2)cc1 (stereo not given) | 0 | -1 | 11* | -7 | 8.0* | 5
CCN(CC)c1ccc(/C=N/N=C(N)N)c(O)c1 | 0 | 2 | 2 | -5 | · | ·
C/C(=N\NC(=O)c1c[nH]c2ccccc12)c1ccccn1 | 0 | 0 | 0 | -3 | · | ·
CCCCN(C)C(=O)c1cc2cc3cc(OC)ccc3nc2o1 | 1 | 3 | 3 | -7 | · | ·
Cn1c(N)c(C(=O)COC(=O)c2ccc(Cl)c(S(=O)(=O)N3CCCCC3)c2)c(=O)n(C)c1=O | 0 | -1 | 12* | -5 | -1 | -2
CSc1nc(C)cc(SCC(=O)Nc2ccc(Cl)cc2Cl)n1 | 0 | 0 | 8.0* | -2 | 0 | 0
O=C(NCc1ccc(F)cc1)C(c1cccnc1)N(C(=O)c1csnn1)c1ccccc1 (stereo not given) | -1 | 1 | 9.0* | -1 | -4 | 0
C[C@@H]1C=CCCO[C@]12C(=O)N(Cc1ccccc1C(F)(F)F)c1ccccc12 | 0 | 2 | -5 | · | · | ·
CCOc1ccccc1N(CC(=O)Nc1ccc(S(=O)(=O)N2CCOCC2)cc1)S(C)(=O)=O | 0 | 0 | 12* | -5 | -1 | 1
CCCn1nnc(NC(=O)c2ccc(Cl)cc2Cl)n1 | 1 | 0 | 14* | -3 | 1 | 7.8*
CCNC(=O)CN1c2cccc3cccc(c23)S1(=O)=O | 4 | 0 | 1 | -1 | · | ·
COc1cc(NC(=O)N2CCc3nc(Nc4cc(Cl)cc(Cl)c4)ncc3C2)cc(OC)c1OC | 0 | 2 | -1 | 0 | · | ·
Cc1cccc(C)c1OCC(=O)NNC(=O)CCNC(=O)c1ccc(Br)cc1 | 0 | -1 | -2 | -1 | · | ·
Cc1cc(C)c2nc(-n3nc(C)cc3N)cc(C)c2c1 | 0 | 0 | 10* | -3 | 8.2* | 6.2*
CCOC(=O)[C@]12CCCCC/C=C\1N(Cc1ccc(OC)cc1)C(=O)[C@H]2CC(=O)NCCc1ccccc1OC | 0 | · | -3 | · | · | ·
C#CC1(O)CCC2C3CCc4cc(O)cc(C)c4C3CCC21C (stereo not given) | 0 | 0 | 4 | -1 | · | ·
CCCSc1nnc(NC(=O)Nc2ccc(C)cc2)s1 | 0 | -1 | 8.0* | -3 | 0 | 1
